# This is a sample that favours compounds with a hit; in the whole collection about 5.5% have one here.
# CBFb-RUNX1 inh = qHTS Assay for Compounds Blocking the Interaction Between CBF-beta and RUNX1 for the Treatment of Acute Myeloid Leukemia | 230,000 tested, under 10 active | AID 1477, 2009 | Runt-related transcription factor 1 (Homo sapiens) + Core-binding factor subunit beta … | Potency, µM (titrated, usually from 59.8 µM), inactives show top-dose activity, negative = inhibition, usual class: inhibitors | AlphaScreen CBFb-His/RUNX1-biotin binding, biochemical; further: % of control where 0% means no effect
#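 AlphaScreen binding: CBFb-His and RUNX1-biotin (30 nM each) preincubated 20 min, compound added for 15 min, then nickel and streptavidin beads for 90 min, all at room temperature. Disruption of the interaction by any mechanism counts as activity.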
# Six1-Eya2 blk = qHTS Assay for Inhibitors of the Six1/Eya2 Interaction. Homeobox protein SIX1 (Homo sapiens) + Protein phosphatase EYA2 (Homo sapiens), …. AlphaScreen GST-Six1/His-Eya2 binding, biochemical; active compounds read low. activity change, % (test concentration not listed). actives 0.56% (n = 360,000); in the data active means activity change below about -65%; inconclusive means mostly about -30% to -63%; further: on the % scale 0 is the no-effect control and ±100 the full control effect
# Target sequence (O00167 whole entry, looked up): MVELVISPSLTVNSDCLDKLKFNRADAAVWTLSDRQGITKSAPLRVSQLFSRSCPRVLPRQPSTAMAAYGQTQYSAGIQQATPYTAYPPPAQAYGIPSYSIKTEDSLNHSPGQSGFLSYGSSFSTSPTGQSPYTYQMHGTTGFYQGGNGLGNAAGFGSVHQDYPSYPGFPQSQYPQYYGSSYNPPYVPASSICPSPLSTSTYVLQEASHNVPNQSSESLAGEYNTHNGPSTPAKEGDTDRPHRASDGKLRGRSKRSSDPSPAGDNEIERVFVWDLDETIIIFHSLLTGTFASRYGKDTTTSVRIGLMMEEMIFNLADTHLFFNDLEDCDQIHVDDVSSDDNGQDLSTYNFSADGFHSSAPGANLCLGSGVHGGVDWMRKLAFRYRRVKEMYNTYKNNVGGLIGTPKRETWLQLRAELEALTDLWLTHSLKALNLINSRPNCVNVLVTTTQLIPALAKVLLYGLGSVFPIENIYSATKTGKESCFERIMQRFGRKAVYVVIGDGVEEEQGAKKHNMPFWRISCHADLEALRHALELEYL
# Target sequence (Q15475 whole entry, looked up): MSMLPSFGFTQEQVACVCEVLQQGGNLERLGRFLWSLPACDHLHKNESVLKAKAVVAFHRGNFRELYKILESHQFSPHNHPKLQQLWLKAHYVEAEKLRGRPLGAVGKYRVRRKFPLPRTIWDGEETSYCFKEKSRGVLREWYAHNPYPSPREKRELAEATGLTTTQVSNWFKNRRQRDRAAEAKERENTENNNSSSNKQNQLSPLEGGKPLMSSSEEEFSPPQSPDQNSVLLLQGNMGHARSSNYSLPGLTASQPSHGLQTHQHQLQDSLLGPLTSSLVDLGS
#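 Six1/Eya2 binding was read as AlphaScreen signal after compounds were pinned into GST-Six1 plus His-tagged Eya2 (5X stock 250/500 nM) in pH 8.0 Tris/NaCl/TCEP buffer, beads added, then incubated 1 h, 37 C, dark.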
# MBNL1 CUG block = qHTS Assay for Inhibitors of MBNL1-poly(CUG) RNA binding; TR-FRET MBNL1-His/biotin-(CUG)12 binding, 665/545 ratio; Potency, µM (highest dose often 57.5 µM), for the others: at the top dose activity change, negative = inhibition, hits mostly inhibitors; actives 0.036% (n = 280,000); AID 2675, 2010; active means well fitted inhibition curve with a large enough effect in the signal ratio, with a control signal flat, not every such curve was filed as active; inconclusive means small, poorly fitted or top-dose-only effect, or effect the other way, or a change in a side signal; inactive means no such curve, though single readings can be large or run the other way; the % refers to the signal ratio; further: potency means the concentration at half of the fitted maximal effect; on the % scale 0 is the no-effect control and ±100 the full control effect
#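 Ratiometric TR-FRET (665 over 545 nm, excitation 340 nm) tracks disruption of MBNL1-His/biotin-(CUG)12 complex after 60 min at room temperature, with compounds at 92 nM to 58 uM final.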
# CtBP-E1A blk = qHTS Assay for Inhibitors of the CtBP/E1A Interaction; AlphaScreen GST-E1A/His-CtBP binding, 1536-well; active compounds read low; activity change, % (no concentration beside the values); actives 0.49% (n = 340,000); AID 651724, 2012; CtBP / adenovirus E1A interaction (AlphaScreen); in the data active means activity change below about -65%; inconclusive means mostly about -30% to -63%; further: on the % scale 0 is the no-effect control and ±100 the full control effect
#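 Protein mix (5X: 125 nM each GST-E1A, His-CtBP) was incubated with pinned compound 2 h at 37 deg C in dark, in 50 mM Tris pH 8.0 buffer with 300 mM NaCl. Glutathione donor and nickel acceptor beads followed; AlphaScreen signal read after 1 h.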
# RORg inh = qHTS for inhibitors of ROR gamma transcriptional activity; Drosophila S2 Gal4-RORgamma UAS-luciferase reporter, 20 h; Potency, µM (series often up to 53.6 µM), inactives show at the top dose activity change, negative = inhibition, most hits filed as inhibitors; actives 5.4% (n = 310,000); further: potency means the concentration at half of the fitted maximal effect; on the % scale 0 is the no-effect control and ±100 the full control effect; nearly all actives have a fitted effect of over 60% in size
#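 Using a luciferase readout, inhibitors were identified by reduced reporter activity in Drosophila cells coexpressing a copper-inducible Gal4–ROR gamma fusion and UAS-driven Photinus luciferase, incubated 20 hr after 700 uM copper sulfate.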
# VP16 counter = VP16 counterscreen qHTS for inhibitors of ROR gamma transcriptional activity; actives 3.5% (n = 310,000); Potency, µM (highest dose often 53.6 µM), for inactives: top-dose activity, negative = inhibition, actives largely listed as inhibitors; Drosophila S2 Gal4-VP16 UAS-luciferase, luminescence, 20 h;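 further: Gal4-VP16 expression switched on by copper sulfate through the metallothionein promoter; potency means the concentration at half of the fitted maximal effect; on the % scale 0 is the no-effect control and ±100 the full control effect; nearly all actives have a fitted effect of over 50% in size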
# * = called active by the depositor; i = inactive; ? = inconclusive; · = no result given; [ ] = another dose, or the depositor's remark. Unless noted, the call rests on the fitted dose curve; in most records, active means well fitted curve in the direction sought with a large enough effect; inconclusive means small, poorly fitted or top-dose-only effect, or another doubt; inactive means no such curve, though single readings can be large; an effect the other way counts as inactive or inconclusive.
SMILES,CBFb-RUNX1 inh,Six1-Eya2 blk,MBNL1 CUG block,CtBP-E1A blk,RORg inh,VP16 counter
Cc1ccc(/C=C2\SC(=S)N(CC3CCCO3)C2=O)o1 (centres undefined),?,-28,13%,-18,13µM*,?
CN(C)S(=O)(=O)c1ccc(C(=O)Nc2nnc(SCC(=O)N3CCOCC3)s2)cc1,·,12,·,4,·,·
Cc1ccc(C(=O)NNC(=O)c2ccc3ccccc3c2O)cc1,·,1,3%,-11,14µM*,10µM*
Cc1cc(C)nc(-n2nc(C)cc2NC(=O)CN2CCCC(C)C2)n1 (centres undefined),-4%,-1,-1%,17,0.71µM*,5.6µM*
Fc1ccc(-c2cc(-c3nnc4n3CCCCC4)c3ccccc3n2)cc1,1%,0,·,2,?,11µM*
CC(NC(=S)Nc1c(Br)cccc1OC(F)F)C(C)(C)C (centres undefined),5%,5,·,-8,10µM*,?
Cc1ccc2nc(NC(=O)CCCc3nc4ccccc4s3)sc2c1,0%,0,-7%,2,19%,15%
Cc1[nH]n(C(N)=S)c(=O)c1N=Nc1ccc(S(=O)(=O)N2CCCCCC2)cc1,-24%,-18,?,-12,0.89µM*,2.5µM*
N#CCCN(C(=O)COC(=O)CCc1nc2ccccc2c(=O)[nH]1)c1ccccc1F,·,5,·,-14,·,·
C(=N\Nc1nc2ccccc2[nH]1)/c1c[nH]c2ccccc12,-23%,-23,·,?,3.5µM*,10µM*
CCNc1nc(NCC)nc(N/N=C/c2ccc(N(C)C)cc2)n1,-17%,-18,8%,-22,7.9µM*,?
CCOc1cc(C(=S)N2CCOCC2)ccc1OS(=O)(=O)c1ccc(C)cc1,·,-3,-13%,0,8%,17%
Cc1[nH]c2ccc(-c3n[nH]c(=S)n3C)cc2c1C,-10%,-4,-3%,6,11µM*,?
O=C(CP(=O)(c1ccccc1)c1ccccc1)Nc1nc2ccc(Cl)cc2s1,7%,-3,-12%,-2,6%,3%
COc1ccc2c(c1)CC/C2=N\OC(=O)c1ccccc1C,8%,3,1%,17,4µM*,?
O=C(Cc1cccs1)NNC(=S)NCc1ccc(Cl)cc1,4%,-9,5%,-1,4µM*,-15%
CN(Cc1ccccc1)C(=O)c1[nH]cnc1C(=O)NCc1ccccc1,·,5,·,3,·,·
O=C(Nc1nnc(-c2ccco2)o1)c1ccc(Br)s1,·,-12,·,2,·,·
C[C@@H](C(=O)Nc1ccc2ccccc2c1)[C@@H]1C[C@@]1(C)[C@@H](NS(=O)(=O)c1ccccc1)c1ccccc1,1%,·,·,·,42%,-9%
Cc1ccc(OC(F)F)c(NC(=O)Nc2cccc(C(F)(F)F)c2)c1,2%,17,-4%,9,5µM*,6.3µM*
COc1ccc(N(/N=C2\Sc3ccccc3C2=O)C(C)=O)cc1,-29%,-3,22%,-12,?,19%
O=C(NC(=S)NC(CO)Cc1ccccc1)c1ccc(F)cc1 (centres undefined),·,-2,-6%,-3,11µM*,?
COc1ccc(OC)c(CCNC(=O)CCCc2nnc3n(C)c(=O)c4sccc4n23)c1,·,?,1%,?,29%,1%
COc1ccc(CNC(=S)NCc2ccc(Cl)cc2)cc1OC,·,-6,-12%,?,?,22µM*
O=C(Nc1nccs1)c1ncc(Cl)c(Cl)c1Cl,·,6,3%,2,7.9µM*,4µM*
SMILES,CBFb-RUNX1 inh,Six1-Eya2 blk,MBNL1 CUG block,CtBP-E1A blk,RORg inh,VP16 counter
CC(C)(C)C(=O)Cn1c(=N)n(Cc2ccccc2Cl)c2ccccc21,-3%,-5,2%,-6,4.5µM*,?
CCC/C=N/NC(=O)c1ccccc1O,4%,3,-7%,-3,10µM*,-81%
Cn1nnc(NC(=S)NC(=O)c2cc(Cl)ccc2Cl)n1,·,13,-4%,8,0.79µM*,2µM*
CCC(=O)c1ccc(OCC(O)Cn2nc(C)c(Br)c2C)cc1 (centres undefined),·,5,-1%,2,-6%[1.91 µM],1%
CCOC(=O)C(C(=O)OCC)C(Nc1cccc(Br)c1)c1ccccc1 (centres undefined),-2%,0,-5%,4,11µM*,?
COc1ccc(C(=O)CC(=O)C(=O)Nc2ccccc2C(F)(F)F)cc1,·,1,6%,·,6.3µM*,7.1µM*
CCn1c(=O)c(C(=O)NCc2ccccc2)c(O)c2ccccc21,·,7,2%,-5,?,16µM*
O=C(/C=C/c1ccccc1)c1ccc2c(c1)OCCCCO2,-9%,0,2%,2,?,?
O=c1ccn(Cc2ccccc2)c(=O)n1Cc1ccccc1,11%,9,-3%,9,11%,-4%
Cc1ccc(-c2ccc(/C=N\NC(=O)c3cc4c(ccc5ccccc54)o3)o2)cc1[N+](=O)[O-],3%,-2,5%,3,-19%,-16%
COc1cc(/C=N\n2nnnc2N)ccc1OCc1ccc(F)cc1,2%,-10,14%,-1,-4%,?
CCS(=O)(=O)N1CCN(C(=O)c2cccc3ccccc23)CC1,·,-5,2%,-1,-11%,0%
CCCCSc1cnn(-c2ccccc2)c(=O)c1SCCCC,?,51,i,34,?,14µM*
S=C(NC1CCCCC1)N1CCCCC1,-12%,15,-2%,11,-38%,9%
CC(C)CC(/C(O)=C(\C#N)c1nc2ccccc2[nH]1)N1C(=O)c2ccccc2C1=O (centres undefined),-7%,1,1%,-6,7.9µM*,20µM*
C=CC[C@@H]1C=C[C@H](Oc2ccc(C)cc2)[C@H](COC(=O)NCc2cccc3ccccc23)O1,5%[13.1 µM],·,·,·,18%[10 µM],31%[10 µM]
Cc1ccc(C(=O)NNc2cc(N3CCCC3)nc(N3CCCC3)n2)cc1,-16%,-12,3%,-23,5µM*,?
C/C(=N\NC(=S)NCc1ccccc1)c1ccccc1,4%,-13,-8%,-27,3.5µM*,3.5µM*
